In the library only some 21% were active in any assay of this set; here they are far more common.
TDP1 cell noCPT = qHTS for Inhibitors of human tyrosyl-DNA phosphodiesterase 1 (TDP1): qHTS in cells in absence of CPT | 420,000 compounds, 15% hits | Potency, µM (highest dose often 46.2 µM), for the others: at the highest dose activity change, negative = growth inhibition, usual class: inhibitors | DT40 Tdp1-/- hTDP1 cells, no CPT, ATP luminescence, 48 h | AID 686978, 2013; further: potency means the concentration at half of the fitted maximal effect; on the % scale 0 is the no-effect control and ±100 the full control effect; nearly all actives have a fitted effect of over 55% in size
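A cellular qHTS used chicken DT40 cells lacking endogenous Tdp1 but carrying stably transfected human TDP1. Compounds were applied without camptothecin, and cell growth kinetics were judged by ATP-dependent luminescence after ≥48 hr.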
ClpP mod = qHTS Assay for Activators of ClpP | purified B. subtilis ClpP, FRET peptide cleavage, 20 min | Potency, µM (series often up to 57.5 µM), inactives show top-dose activity change, negative = active | 340,000 compounds, 1.9% hits; active means well fitted falling curve with a large enough effect; inconclusive means small, poorly fitted or top-dose-only effect; inactive means no such curve, though single readings can be large or run the other way; further: potency means the concentration at half of the fitted maximal effect; the source files actives as falling curves though it sought activators and does not explain the sign; nearly all actives have a fitted effect of over 65% in size
Target sequence (P80244 whole entry, looked up): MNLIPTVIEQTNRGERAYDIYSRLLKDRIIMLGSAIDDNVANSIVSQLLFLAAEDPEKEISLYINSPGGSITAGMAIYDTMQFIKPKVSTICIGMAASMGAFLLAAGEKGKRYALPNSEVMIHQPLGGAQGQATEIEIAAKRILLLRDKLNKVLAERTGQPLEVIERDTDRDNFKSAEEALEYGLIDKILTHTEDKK
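ClpP 10 microg/mL final, pH 8 Tris/KCl buffer with BSA, glycerol, Tween-20; compound pinned in; FRET-FV substrate; RT 20 min; Ex320/Em430; ΔFRET vs ADEP 5.8 microM, DMSO, no enzyme.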
D3 ag = activates the human D3 dopamine receptor | P35462 | D3R DiscoveRx beta-arrestin cells, luminescence, 90 min | max activation, % | 410,000 compounds, 0.58% hits; in the data active means max activation above about 30%; further: 0% is about no effect
Target sequence (P35462 whole entry, looked up): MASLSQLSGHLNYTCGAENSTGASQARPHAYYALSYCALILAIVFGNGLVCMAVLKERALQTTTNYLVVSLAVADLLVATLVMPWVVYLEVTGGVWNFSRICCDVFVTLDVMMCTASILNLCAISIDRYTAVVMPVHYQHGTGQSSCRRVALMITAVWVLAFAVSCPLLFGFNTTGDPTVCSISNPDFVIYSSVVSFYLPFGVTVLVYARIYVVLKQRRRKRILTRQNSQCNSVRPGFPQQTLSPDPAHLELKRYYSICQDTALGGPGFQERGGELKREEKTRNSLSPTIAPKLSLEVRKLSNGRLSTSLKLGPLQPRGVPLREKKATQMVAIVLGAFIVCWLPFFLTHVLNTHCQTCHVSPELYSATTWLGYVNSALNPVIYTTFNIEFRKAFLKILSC
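Cells at 1500/well, incubated overnight, then treated with pinned compounds (dopamine as control) for 90 min at 37 degrees C. DiscoveRx reagent added for 30 - 60 minutes at room temperature; luminescence read.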
TDP1 cell CPT = growth inhibition of DT40 Tdp1-/-;hTDP1 cells with camptothecin (screen for TDP1 inhibitors). Potency, µM (titrated, usually from 46.2 µM), for inactives: at the highest dose activity change, negative = growth inhibition, usual class: inhibitors. 420,000 compounds, 12% hits. chicken DT40 Tdp1-/-;hTDP1 cells + 20 nM CPT, ATP luminescence, 48 h; further: potency means the concentration at half of the fitted maximal effect; on the % scale 0 is the no-effect control and ±100 the full control effect; nearly all actives have a fitted effect of over 55% in size
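Chicken DT40 Tdp1-/- cells stably complemented with human TDP1 were seeded at 400 cells/well in medium containing 20 nM camptothecin, exposed to pin-transferred compounds, and grown at 37 °C for at least 48 hr. Viability was read as ATP luminescence.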
D3 antag = D3 dopamine receptor (human) antagonism | D3R cells, DiscoveRx beta-arrestin luminescence, antagonist mode; hits give low values | max response, negative = inhibition, % | 360,000 compounds, 2.5% hits; in the data active means max response below about -50%; inconclusive means no clear call, values can overlap the other calls; further: on the % scale 0 is the no-effect control and ±100 the full control effect
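Cells expressing the human receptor were seeded at 1500 cells/well, incubated overnight at 37 degrees C in 5% CO2, then exposed to library compounds with dopamine controls for 90 minutes at 37 degrees C before luminescent detection.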
IL1B secr inh = blocks inflammasome-driven IL-1 beta release | THP-1 LPS/ATP IL-1B secretion, AlphaLISA, 16 h; hits give low values | activity change, % at 57.5 µM | 360,000 compounds, 4.7% hits | AID 743279; in the data active means activity change below about -50%; inconclusive means mostly about -30% to -49%; further: on the % scale 0 is the no-effect control and ±100 the full control effect
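THP-1 cells pretreated 1 hr with compounds (up to 57.5 uM final), then stimulated with LPS (250 ng/mL final) plus ATP (1.25 mM final); secreted IL-1B measured by AlphaLISA after 16 hr, decreased signal indicating inhibition.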
* marks the source's active call; other numbers are inactive results; ? = inconclusive; / = no result shown; ! = repeats disagree. Unless noted, the call rests on the fitted dose curve; in most records, active means well fitted inhibition curve with a large enough effect; inconclusive means small, poorly fitted or top-dose-only effect; inactive means flat fitted curve, though single readings scatter.

SMILES	TDP1 cell noCPT	ClpP mod	D3 ag	TDP1 cell CPT	D3 antag	IL1B secr inh
COC(=O)C(O)(c1ccc(NC(=S)NC(=O)c2ccc(Cl)cc2Cl)c(C)c1)C(F)(F)F (stereo unspecified)	21µM*	-2%	3	?	?	-21
ClC(Cl)=C(c1ccc(Cl)cc1)c1ccc(Cl)cc1	-18%	1%	-23	1%	?	-8
CCN(CC)C(=O)c1ccc(NC(=O)CCn2nc(-c3ccc(C)cc3)c3ccccc3c2=O)cc1	15µM*	-4%	4	18µM*	/	/
CN1C2CNC(=O)CC1C1CCC2C1 (stereo unspecified)	0%	0%	7	-3%	8	9
Cc1cccc(N2C(=O)CSC23C(=O)N(CC(=O)Nc2cccc(Cl)c2)c2ccccc23)c1 (stereo unspecified)	16µM*	-1%	32*	23µM*	/	/
O[C@@H]1CCCC[C@@H]1N1CCC(c2ccccc2)CC1	8%	/	/	-3%	/	/
O=[N+]([O-])c1nccn1CO[C@@H](CO)[C@H](O)CO	2%	/	-4	?	/	/
Cc1ccc(S(=O)(=O)N(C)C[C@H]2Oc3cc(Br)ccc3S(=O)(=O)N([C@H](C)CO)C[C@H]2C)cc1	29µM*	1%	-3	?	10	-28
Nc1ccc2c(c1)Cc1ccccc1-2	2%	11µM*	-13	-11%	-18	-4
Cc1cccn2c(=O)c3c(nc12)N1CCCCC1C1(C3)C(=O)N(C)C(=O)N(C)C1=O (stereo unspecified)	?	/	-1	-6%	8	31
COC(=O)c1cccc(NC(=O)c2ccc(S(=O)(=O)N(C)c3ccccc3OC)cc2)c1	12µM*	-9%	-3	16µM*	5	45
CCOP(=O)(OCC)C(Nc1cccc(C(F)(F)F)c1)c1ccc(C)cc1 (stereo unspecified)	18µM*	0%	3	?	-7	-16
COC12C(COC(N)=O)C3=C(C(=O)C(C)=C(N)C3=O)N1CC1C2N1C (stereo unspecified)	0.065µM*	0%	28	0.052µM*	0	6
COc1ccc2nc(NC(=O)CCc3nc(C4=CCN(C)CC4)no3)sc2c1	-26%	-4%	-5	-24%	3	-21
Cc1nn(Cc2ccccc2)c(Cl)c1C(=O)OCC(=O)N1CCCC1	-1%	1%	-2	-3%	-5	-1
COc1cc(C)c(C(=O)CC(=O)c2c(C)cc(OC)cc2C)c(C)c1	12µM*	/	19	15µM*	-15	131
CC1(C)Cc2c(c(N3CCOCC3)nc3sc4c(NCc5ccccc5)nnnc4c23)CS1	23µM*	-9%	-8	16µM*	-13	-21
COc1ccccc1N1CCN(Cc2cnc(-c3ccccc3)[nH]2)CC1	?	/	-27	-23%	-83*	/
O=C(Cc1ccccc1)N1CCN(Cc2ccc(F)cc2)CC1	-11%	0%	-7	5%	21	-6
Cc1[nH]c2ccccc2c1C1=CCNCC1	?	-10%	-24	?	?	-1
CCOP(=O)(OCC)OCC	-16%	1%	-90	2%	-110*	-17
Cc1ccc(-c2nn3c(C)nnc3c3ccccc23)cc1S(=O)(=O)NCCO	21µM*!	?	1	?	8	8
COc1ccccc1-n1c(-c2ccccc2Cl)nc2ccccc2c1=O	15µM*	0%	-3	?	31	0
CN1C[C@H](C(=O)N[C@@]2(C)O[C@@]3(O)C4CCCN4C(=O)C(Cc4ccccc4)N3C2=O)C[C@H]2c3cccc4[nH]cc(c34)C[C@H]21 (stereo partly specified)	-15%	/	/	12%	/	/
NCC(=O)c1ccccc1	0%	1%	-20	?	5	6
SMILES	TDP1 cell noCPT	ClpP mod	D3 ag	TDP1 cell CPT	D3 antag	IL1B secr inh
COc1ccc(-n2nnnc2C(c2ccccc2OC(F)(F)F)N2CCC(n3c(=O)[nH]c4ccccc43)CC2)cc1 (stereo unspecified)	18µM*	-4%	15	21µM*	53	/
O=C(Nc1ccc2nc(SCC(=O)N3CCCc4ccccc43)sc2c1)c1ccccc1F	5.2µM*	18µM*	-7	5.8µM*	/	/
N#CC(C#N)=Cc1cccnc1	9.2µM*	-4%	8	9.2µM*	-1	-86*
COc1ccc(C(=O)OC2C[C@H]3CC[C@@H](C2)N3O)cc1OC (stereo partly specified)	-9%	/	21	17%	12	5
CN1C(=O)c2ccccc2Sc2ccc(C(=O)N3CCC4(CC3)OCCO4)cc21	-3%	0%	17	-22%	?	1
Cc1cccc(CCNCc2cc3ccc(C)cc3[nH]c2=O)c1	?	-20%	-16	23µM*	3	-12
COc1ccccc1C(=O)Nc1ccc2nc(SCC(=O)N3CCCc4ccccc43)sc2c1	2.9µM*	10µM*	-12	5.2µM*	/	/
CC1(C)C(O)CC(=O)[C@]2(C)C1CC(=O)[C@]1(C)C2CC[C@@]2(C)C(c3ccoc3)OC(=O)C3O[C@@]321 (stereo partly specified)	-17%	/	/	-20%	/	/
CC(C)c1ccc(NC(=O)CN2C(=O)CN=C(c3ccccc3)c3ccccc32)cc1	?	-5%	6	-17%	/	/
C[C@]12CCC3C(CC[C@H]4C[C@@H](O)CC[C@]34C)C1C[C@@H](Br)[C@@H]2O (stereo partly specified)	-19%	/	-8	4%	3	2
CCNC(=O)C1CCCN(Cc2ccc3ccccc3c2Br)CC1 (stereo unspecified)	?	-1%	-9	?	-6	-2
COC(=O)C1=C(c2ccc(C(C)=O)cc2)C[C@@H]2CC[C@H]1N2C(=O)N1CCC(C)CC1	21µM*	-1%	-12	18µM*	-13	-1
Cc1c(C(=O)NCCC2=CCCCC2)oc2ccc(S(=O)(=O)N3CCC4(CC3)OCCO4)cc12	23µM*	?	10	18µM*	88	-66*
c1ccc2c(CN3CCCCCCC3)c[nH]c2c1	1.5µM*	28µM*	-5	0.65µM*	-2	15
COC(=O)c1ccc(CC(C(=O)c2ccccc2)N(C)C)cc1 (stereo unspecified)	?	-6%	-5	?	-9	0

Source: PubChem BioAssay (National Center for Advancing Translational Sciences (NCATS))
